The record followed here is PubChem BioAssay (NCATS).

For experiment [1], the target named is Calcium and integrin-binding protein 1 (Homo sapiens) (UniProt Q99828). The experiment is described as follows: Primary qHTS for Identification of Calcium Integrin Binding Protein 1 (CIB1) Competitor (AID 1508620).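 Also: GST tagged CIB1 binding a fluorescein labelled alphaIIb integrin peptide tracer; top concentration of the series differs between compounds.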 In outline: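 CIB1-GST (1 uM final) and compound incubated 15 min at room temperature before adding FITC-alphaIIb peptide tracer (100 nM final). Competition for binding read by fluorescence polarization (ex 480, em 540) after another 15 min at room temperature.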
Calcium and integrin-binding protein 1 (Homo sapiens), sequence (Q99828 whole entry, looked up): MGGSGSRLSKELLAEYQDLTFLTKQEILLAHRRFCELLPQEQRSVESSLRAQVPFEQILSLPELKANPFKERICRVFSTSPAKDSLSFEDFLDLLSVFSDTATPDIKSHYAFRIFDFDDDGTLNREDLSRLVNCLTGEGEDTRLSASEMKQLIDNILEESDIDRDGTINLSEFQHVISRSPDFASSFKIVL
On the technique in general: In qHTS, concentration-response curves come from the screen itself.

The nature of experiment [2]: Primary qHTS for inhibitors of nuclear receptor binding SET domain protein 2 (NSD2) in an isogenic RCH-ACV NSD2 p.E1099K mutant (9B) (AID 1645876). Also: potency is read from the fitted curve at half-maximal effect; nearly all actives have a fitted effect of over 70% in size.
Experiment [3] is described as follows: Primary qHTS for inhibitors of nuclear receptor binding SET domain protein 2 (NSD2) in an RCH-ACV wild type WT cells (2C) (AID 1645877). Also: nearly all actives have a fitted effect of over 70% in size. Also: potency is read from the fitted curve at half-maximal effect.
The target of experiment [4] is Glutathione peroxidase 1 (Homo sapiens) (UniProt P07203). Nature of the experiment: Primary qHTS Assay for Inhibitors of Recombinant Selenoprotein Glutathione Peroxidase 1 (GPX1) (AID 1845191). Also: nearly all actives have a fitted effect of over 65% in size. In outline:
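NADPH consumption tracked by fluorescence at 340/450 nm between t=0 and t=15 min, room temperature. Final mix: 10 nM GPX1, 100 nM glutathione reductase, 1 mM GSH, 0.5 mM NADPH, 0.5 mM cumene hydroperoxide, 0.01% BSA; 30 min compound–enzyme preincubation.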

Experiment [5] has as its target Phospholipid hydroperoxide glutathione peroxidase GPX4 (Homo sapiens) (UniProt P36969). Nature of the experiment: Primary qHTS Assay for Inhibitors of Recombinant Selenoprotein Glutathione Peroxidase 4 (GPX4) (AID 1845192). Also: nearly all actives have a fitted effect of over 65% in size. The following applies: outcome: dose series up to 50 µM unless noted. Summed up:
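NADPH consumption followed by fluorescence at 340/450 nm, t=0 and after 15 min at room temperature. Reaction started with cumene hydroperoxide (0.5 mM final) after 30 min compound–GPX4 preincubation; final 200 nM GPX4, 100 nM GR, 1 mM GSH, 0.5 mM NADPH.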

Experiment [6] addresses Luciferin 4-monooxygenase (Photinus pyralis) (UniProt P08659). The experiment is described as follows: Primary firefly luciferase (FLuc) qHTS assay for identification of artifact compounds. (AID 1845220). Also: nearly all actives have a fitted effect of over 60% in size. In outline:
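FLuc 10 nM; luciferin 10 uM; ATP 10 uM; Tris-acetate pH 7.6, Mg-acetate 10 mM; 15 min RT preincubation; 5 min reaction; luminescence.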

Experiment [7] in a line: Primary fluorescence-based thiol-reactive (MSTI) qHTS assay for identification of artifact compounds. (AID 1845221).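 Also: thiol-reactive compounds lower the probe fluorescence signal; nearly all actives have a fitted effect of over 65% in size.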 In outline:
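First, 4 uM MSTI in 2% DMSO/PBS pH 7.4 was dispensed; next, compounds were added; then plates sat 1 h at room temperature without light. Finally, emission at 598 nm was recorded.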

The nature of experiment [8]: Primary redox qHTS assay for identification of artifact compounds. (AID 1845223). In outline:
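Redox-cycling detection via DTT (250 uM final) oxidation coupled to Amplex Red (25 uM)/HRP (250 mU/mL) in HBSS. 15 min preincubation plus 30 min after DTT, room temperature. Ex/Em 525/598 nm; 4-parameter Hill fit against DMSO and 10 uM DA3003.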

In the next experiment the test system is C33A. The experiment is described as follows: Primary qHTS to identify gynecologic anti-cancer compounds using libraries of approved drugs and bioactive compounds (AID 1345084). Also: nearly all actives have a fitted effect of over 55% in size. Also: potency is read from the fitted curve at half-maximal effect. Particulars: Gynecologic cancer cell panel viability, ATPlite luminescence, 48 h; series mostly up to 57.5 µM. Summed up: (§1)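 48 h compound exposure at 37 C, 5% CO2; five-point qHTS. ATPlite luminescence readout of cell ATP.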

The next experiment relates to CASKI. The description is as above. The following applies: Gynecologic cancer cell panel viability, ATPlite luminescence, 48 h; series mostly up to 57.5 µM. In outline: as §1
A general note: Cellular ATP, detected with luciferase, serves as a proxy for viable cell number.

A further experiment has as its system Es-2. The experiment is described as above. Particulars: Gynecologic cancer cell panel viability, ATPlite luminescence, 48 h; series mostly up to 57.5 µM. Summed up:
as §1

The test system of the next experiment is HeLa. The description is as above. Particulars: Gynecologic cancer cell panel viability, ATPlite luminescence, 48 h; series mostly up to 57.5 µM. In outline: as §1
Another experiment relates to Hek293T. The experiment is described as above. The following applies: Gynecologic cancer cell panel viability, ATPlite luminescence, 48 h, control line for the selectivity index; series mostly up to 57.5 µM. In outline: as §1
The subject of a further experiment is JEG-3. The experiment is described as above. The following applies: Gynecologic cancer cell panel viability, ATPlite luminescence, 48 h; series mostly up to 57.5 µM. Summed up: as §1
In a further experiment the test system is OV90. The experiment is described as above. The following applies: Gynecologic cancer cell panel viability, ATPlite luminescence, 48 h; series mostly up to 57.5 µM. Summed up:
as §1

The test system of the next experiment is PA-1. Described as above. The following applies: Gynecologic cancer cell panel viability, ATPlite luminescence, 48 h; series mostly up to 57.5 µM. In outline:
as §1

The subject of the next experiment is Tov-21-G. The experiment is described as above. The following applies: Gynecologic cancer cell panel viability, ATPlite luminescence, 48 h; series mostly up to 57.5 µM. Summed up:
as §1

Another experiment concerns Tov112D. Described as above. Particulars: Gynecologic cancer cell panel viability, ATPlite luminescence, 48 h; series mostly up to 57.5 µM. In outline:
as §1

The subject of experiment [9] is Zika virus NS2B-NS3 protease (linked construct). The experiment is described as follows: Primary screen NINDS Rhodamine qHTS for Zika virus inhibitors (AID 1347160). Also: nearly all actives have a fitted effect of over 55% in size. In outline: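 Each compound, titrated, sat 15 min with 25 nM linked protease before 1.5 microM Rhodamine110 substrate went in. Fluorescence gain over the next 15 min, in pH 8.0 Tris with Tween 20, gave Hill-fitted curves.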

Experiment [10] deals with Nanoluciferase (engineered Oplophorus gracilirostris luciferase). The experiment is described as follows: Primary Nanoluciferase (NLuc) qHTS assay for identification of artifact compounds. (AID 1845222).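 Also: NLuc secreted into diluted conditioned medium of S16 cells.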 In outline:
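NLuc from S16 cell medium (1:55) plus test compounds, 15 min, room temperature. Luminescence after Nano-Glo (1:100) addition, 5 min.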

Several values for one entry are separate records, joined by “and”; a condition that tells them apart may be missing. Identical values can stand only once. A number with no mark means an inactive call. Inconclusive results are not listed. Activity calls are given as the source filed them. Calls follow the shape of the dose curve; as a rule, active = well fitted curve in the direction sought with a large enough effect; inconclusive = small, poorly fitted or top-dose-only effect, or another doubt; inactive = no such curve, though single readings can be large; an effect the other way counts as inactive or inconclusive.

Glutathione peroxidase 1 (Homo sapiens), sequence (P07203 whole entry, looked up): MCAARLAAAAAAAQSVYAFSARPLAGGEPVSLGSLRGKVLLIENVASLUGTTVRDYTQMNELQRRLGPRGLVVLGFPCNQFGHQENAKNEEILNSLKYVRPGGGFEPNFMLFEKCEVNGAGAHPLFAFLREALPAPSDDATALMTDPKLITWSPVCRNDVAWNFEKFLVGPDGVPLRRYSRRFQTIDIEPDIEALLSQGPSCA
Phospholipid hydroperoxide glutathione peroxidase GPX4 (Homo sapiens), sequence (P36969 whole entry, looked up): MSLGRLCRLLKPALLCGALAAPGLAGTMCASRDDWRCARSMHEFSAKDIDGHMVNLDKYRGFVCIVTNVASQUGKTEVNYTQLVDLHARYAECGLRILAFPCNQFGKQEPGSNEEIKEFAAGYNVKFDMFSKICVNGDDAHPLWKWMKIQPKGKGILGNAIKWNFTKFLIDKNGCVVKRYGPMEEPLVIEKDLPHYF

Consider `Cc1nnsc1C(=O)Nc1ccc(-n2nc(C(F)(F)F)cc2C(F)(F)F)cc1`, for which the result in experiment [1] was inactive. For the same molecule, the Potency was 20.5 µM (active) in [2] and 11.5 µM (active) in experiment [3]. In addition, the Potency entry (in experiment [4]; in experiment [5]; in experiment [6]; in experiment [7]; in experiment [8]; with C33A) was “inactive” in each case. Also, the Potency entry in the experiment with CASKI, in the experiment with Es-2, in the experiment on HeLa, with Hek293T, in the experiment on JEG-3 and in the experiment on OV90 was “inactive” each time. Moreover, the Potency entry with PA-1, in the experiment with Tov-21-G and in the experiment with Tov112D was “inactive” in each case.

On to `CS(=O)(=O)c1ccc(-c2cn3ccccc3n2)cc1`, for which the Potency in the experiment with C33A is 10 µM (active); in the experiment on CASKI, 6.31 µM (active); with HeLa, 12.6 µM (active); in the experiment on Hek293T it was 17.8 µM (active); in the experiment on JEG-3, 7.08 µM (active); with OV90 it was 7.94 µM (active). The Potency in the experiment on PA-1 is 17.8 µM (active); in the experiment on Tov-21-G it was 8.91 µM (active); in the experiment on Tov112D, 7.94 µM (active).

On to `C=C(C)C(=O)O[C@H]1[C@H]2C(=C)C(=O)O[C@@H]2C[C@@H](C)/C=C\C(=O)[C@](C)(O)[C@@H]1OC(C)=O`, for which the Potency result in experiment [9], in [3], in [4], in [5], in experiment [6] and in [10] was “inactive” each time. The Potency entry in [8] is “inactive”. Besides, the outcome in experiment [1] was inactive. The Potency with C33A is 11.2 µM (active); with Es-2, 11.2 µM (active); with JEG-3, 10 µM (active); in the experiment with PA-1, 10 µM (active); with Tov-21-G, 7.94 µM (active).

For `C=CC(=O)N1CCN(C(=O)c2cc(-c3cc(Cl)ccc3Cl)c(Cl)cc2OC)CC1`, the Potency entry in experiment [9], in [5], in [6], in experiment [7], in experiment [10] and in [8] was “inactive” each time. The Potency entry in the experiment with CASKI, with JEG-3, in the experiment with OV90 and with PA-1 was “inactive” each time. In addition, the result in [1] was inactive. The figures for the Potency in experiment [2] and in experiment [3] were 11.5 µM (active) and 8.17 µM (active), respectively.

`Cc1cc(CN)cc(C)c1NC(=O)c1ccc(-c2cc(Cl)ccc2Cl)o1`: the Potency result in experiment [9], in [4], in experiment [5], in [6], in [7] and in [10] was “inactive” each time. Further, the Potency entry (in experiment [8]; with C33A; in the experiment with CASKI; with Es-2; in the experiment on HeLa; in the experiment on Hek293T) was “inactive” each time. Besides, the Potency result in the experiment with JEG-3, in the experiment with OV90, in the experiment on PA-1, with Tov-21-G and in the experiment with Tov112D was “inactive” each time. In addition, in experiment [1], the result was inactive. Besides, the figures for the Potency in [2] and in [3] were 18.3 µM (active) and 9.16 µM (active), respectively.

Regarding `COCCNCc1ccc(-c2cc3nccc(Oc4ccc(NC(=S)NC(=O)Cc5ccc(F)cc5)cc4F)c3s2)nc1`, in experiment [1], the result was inactive. The Potency is 2.9 µM (active) in [2] and 31.6 µM (active) in the experiment with PA-1. Also, the Potency result (in [4]; in experiment [5]; in experiment [6]; in experiment [7]; in experiment [8]; in the experiment with CASKI) was “inactive” throughout. Besides, the Potency result in the experiment on JEG-3 and with Tov-21-G was “inactive” in each case.

`COc1cc(-c2cc(-c3cccc(O)c3)cnc2N)cc(OC)c1OC`: the Potency result (in experiment [9]; in experiment [4]; in experiment [6]; in [7]; in the experiment on C33A; with CASKI) was “inactive” in each case. The Potency result with Es-2, in the experiment with HeLa, in the experiment with Hek293T, in the experiment with JEG-3, in the experiment on OV90 and in the experiment with PA-1 was “inactive” each time. The result in experiment [1] was inactive. The Potency in [2] is 10.3 µM (active); in [3], 12.9 µM (active).

As to `COc1cc(N2CCN(C(C)=O)CC2)ccc1Nc1ncc(Cl)c(Nc2ccc(N3CCN(C(C)=O)CC3)cc2OC)n1`, the Potency entry (in experiment [9]; in [4]; in experiment [5]; in experiment [6]; in experiment [10]; in the experiment with C33A) was “inactive” each time. In addition, the Potency entry in the experiment with Es-2 and with JEG-3 was “inactive” each time. Moreover, the outcome in [1] was inactive. Also, the Potency in [2] is 8.17 µM (active) and 16.6 µM (active); in experiment [3], 6.49 µM (active) and 13.2 µM (active).
